PubChem BioAssay AID1466 (National Center for Advancing Translational Sciences (NCATS), 2008)
The campaign covered roughly 200,000 compounds. About 10 (0.005%) were called active. About 8% were inconclusive and are not listed. Calls come from the whole dose curve; as a rule, active = well fitted inhibition curve with a large enough effect; inconclusive = small, poorly fitted or top-dose-only effect, or effect the other way, or another doubt; inactive = no such curve, though single readings can be large or run the other way. Only a sample is shown.

What follows are molecules tested against Lysosomal alpha-glucosidase (Homo sapiens) (UniProt P10253) (assay: qHTS Assay for Inhibitors of Human alpha-Glucosidase as a Potential Chaperone Treatment of Pompe Disease). Settings: purified human GAA, 4-MU-alpha-glucoside fluorescence; series mostly up to 76.9 µM.
Description: NIH Chemical Genomics Center [NCGC] NIH Molecular Libraries Probe Production centers Network [MLPCN] MLPCN Grant: 1R03MH084841-01 Assay Submitter (PI): Wei Zheng NCGC Assay Overview: Alpha-glucosidase is responsible for hydrolysis of terminal, non-reducing 1,4-linked alpha-D-glucose residues with release of alpha-D-glucose. It is a lysosomal hydrolase that is required for the degradation of a small percentage (1-3%) of cellular glycogen in human. Deficiency of this enzyme results in glycogen-storage disease type II (GSDII), also referred to as Pompe disease, an autosomal recessive disorder. Structurally normal glycogen is accumulated in lysosomes and cytoplasm in affected patients, primarily in muscle tissues. Excessive glycogen storage within lysosomes may interrupt normal functioning of other organelles and leads to cellular injury. In turn, this leads to enlargement and dysfunction of the entire organ involved (eg, cardiomyopathy and muscle weakness). It has reported that the improper folding and trafficking of alpha-glucosidase resulting from the genetic mutations may account for a significant number of Pompe patients. […] We optimized this alpha-glucosidase assay in 1536-well plate format for identifying the novel small molecule inhibitors with the structures other than the sugar analogs in order to develop the new pharmacological chaperones.
NCGC Assay Protocol Summary: This is a fluorogenic enzyme assay with 4-methylumbelliferyl-alpha-D-[…] as the substrate and human alpha-glucosidase as the enzyme preparation. Upon the hydrolysis of this fluorogenic substrate, the resulting product, 1. 4-methyllumbelliferone, can be excited at 365 nm and emits at 440 nm which can be detected by a standard fluorescence plate reader. Data were normalized to the controls for basal activity (without enzyme) and 100% activity (with enzyme). In the AC50 values were determined from concentration-response data modeled with the standard Hill equation. Assay buffer: 50 mM citric acid (titrated with potassium phosphate to pH 5.0), 0.005% Tween-20, pH 5.0. (pH 5.0 is an optimal condition for this enzyme assay) 1536-well assay protocol for the human alpha-glucosidase: (1) Add 2 ul/well of enzyme (4 nM final) (2) Add 23 nL compounds in DMSO solution. The final titration was 0.7 nM to 77 uM. (3) Add 1 ul of substrate (400 uM final) (4) Incubate at room temperature for 20 min. (5) Add 2 ul stop solution (1M NaOH and 1M Glycine mixture, pH 10) (6) Detect the assay plate in a ViewLux plate reader (PerkinElmer) with Ex=365 nm and Em=440nm. Keywords: Alpha-glucosidase, Pompe Disease, pharmacological chaperone, chaperone therapy, high throughput screening, alpha-glucosidase inhibitor, MLSMR, MLSCN, NIH Roadmap, qHTS and NCGC
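Note: plate controls were uninhibited enzyme wells for no effect and no-enzyme background for full effect.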

Activity change, negative = inhibition, inactive:
CC1CCN(S(=O)(=O)c2ccc3ncn(CC(=O)N(C)C4CCCCC4)c(=O)c3c2)CC1, Cc1nn(-c2ccccc2)c(=O)c2noc(C)c12 -3.66% [at 15.4 µM], Cc1ccc(NNC(=O)c2c(F)cccc2Cl)cc1Cl 1.45% [at 15.4 µM], Cc1c(C(=O)N(Cc2ccccc2)Cc2cccnc2)cnn1-c1ccc(F)cc1, CCOC(=O)C(=CNNc1ccsc1C(=O)OC)C(=O)OCC, Cc1ccc(-c2csc(-c3cc(C)on3)n2)cc1, CC(=O)Nc1ccc(S(=O)(=O)Nc2nccc(/C=C/c3ccccc3F)n2)cc1, CCN1CCN(C(C(=O)NC2CCCC2)c2cc3c(cc2[N+](=O)[O-])OCO3)CC1 (stereo unspecified), Cc1ccc(C2CCN(C(=S)Nc3cccc(Cl)c3)C2)cc1 (stereo unspecified), COc1cccc(-c2ccc(SCC(=O)N3CCN(c4ccccc4)CC3)nn2)c1, COc1ccccc1-c1c(C#N)c(N)nc2c1CCC2 6.93% [at 15.4 µM], Cc1noc(C)c1-c1nc(CSc2ccc(Cl)cc2)no1, C/C(=N/NC(=O)c1ccn(C)n1)c1ccncc1, O=C(COC(=O)c1ccccn1)Nc1cccc2ccccc12, CC(C)CCN1CCN(Cc2ccc(C(F)(F)F)cc2)CC1CCO (stereo unspecified), O=C(NC(Cc1c[nH]c2ccccc12)C(=O)O)/C(=C/c1ccco1)NC(=O)c1ccccc1 (stereo unspecified), COc1ccccc1-n1c(=S)[nH]c2c(sc(=S)n2-c2ccc(C)cc2C)c1=O, COc1ccc(C)cc1NC(=O)NCc1ccccn1, Cn1c(CC2Sc3ccccc3NC2=O)nnc1SCC(=O)c1ccc(Cl)cc1 (stereo unspecified), N#Cc1ccc(Oc2ccc(C(F)(F)F)cc2NC(=O)c2ccc(F)cc2)cc1, O=C(CSc1ccc([N+](=O)[O-])cn1)Nc1ccc(N2CCOCC2)c(Cl)c1, C/C(=N/O)c1ccc(N2C(=O)C3C4C=CC(C3C2=O)C2C3C(=O)N(c5ccc(/C(C)=N/O)cc5)C(=O)C3C42)cc1 (stereo unspecified), CC(=O)c1ccc(N=C2SCCCN2C(=O)C2CCCCC2)cc1, O=C(NNC(=S)NC(=O)c1cn(-c2ccccc2)nc1-c1ccccc1)c1ccncc1, COc1ccc(C)cc1NC(=S)Nc1ccccc1SC, Cc1ccc(S(=O)(=O)NC(=O)N2CCCN(Cc3ccc(F)cc3)CC2)cc1, Cc1ccc(/C=N/NC(=O)CN2CCN(Cc3ccccc3)CC2)s1 -2.78% [at 15.4 µM], CCS(=O)(=O)c1ccc(O)c(NC(=O)COc2ccc(Cl)cc2)c1, CCc1nc2ccccc2c(C(=O)NCc2ccc(OC)cc2)c1C, CCc1ccc(CN(C)C(=O)CCc2nnc(-c3ccc(-c4ccccc4)cc3)o2)nc1, CN(C)c1ccc(C=NCCc2ccc(S(N)(=O)=O)cc2)cc1, COc1ccc(CN2CCC(c3nc4ccc(Cl)cc4[nH]3)CC2)cc1, Cc1ccccc1CSc1nnc(-c2ccccc2)c(=O)[nH]1, CCC(=O)OCCNc1nc(-c2ccccc2)nc2ccccc12, NNC(=O)c1cnn(-c2ccccc2)c1C(F)(F)F, Cc1ccc(CN(Cc2cccnc2)C(=S)Nc2cccc(Cl)c2C)cc1, CCOc1cc2c(Cl)ncnc2c(OCC)c1OCC, CC12C(=O)N(c3ccccc3)C(=O)C1C(c1ccccc1)N1CCCN12 (stereo unspecified) -7.1% [at 15.4 µM], CSc1nc(C)nc(C2CC2)c1C#N, COc1ccc(C)cc1NC(=O)CSc1nnc(CC(=O)Nc2ccccc2F)n1C, C=CCc1ccc(OCC(O)CN2CCN(Cc3ccccc3)CC2)c(OC)c1 (stereo unspecified), O=C(c1ccc(-c2ccccc2)cc1)C1CCCN(C(=O)c2cncs2)C1 (stereo unspecified), Cc1c(CCC(=O)O)c(=O)oc2cc3occ(-c4ccccc4)c3cc12 4.78% [at 15.4 µM], Cc1n[nH]c(=O)n1-c1ccc(C(C)C)cc1, O=C(COC(=O)c1ccncc1)c1ccccc1, O=C(Nc1ccc(S(=O)(=O)Nc2nccs2)cc1)c1cc(=O)[nH]c2ccccc12 -5.51% [at 15.4 µM], COC(=O)c1ccc(CN2CCN(CCCc3ccccc3)C(CCO)C2)cc1 (stereo unspecified), Cc1cc(CO)nn1-c1ccc([N+](=O)[O-])cc1, Cc1ccc2cc(CN(c3ccc(C)c(C)c3)S(C)(=O)=O)c(=O)[nH]c2c1, O=C(Cc1ccccc1)N1CCN(S(=O)(=O)c2ccc([N+](=O)[O-])cc2)CC1, CC(=O)c1c(-c2ccccc2)c2ccccc2[nH]c1=O, c1ccc(-c2cc(N3CCCCC3)c3ccccc3n2)cc1, FC(F)(F)c1ccnc(Oc2ccc(C3=NCCS3)cc2)c1, O=C(O)CC1=C(Nc2ccccc2)C(=O)N(c2ccccc2)C1c1ccc(Cl)cc1 (stereo unspecified), CC1CCCN(CC(O)COc2ccc3c(c2)OCO3)C1 (stereo unspecified), COc1ccc(/C=C/CN2CCN(Cc3ccc(C)cc3)C(CCO)C2)cc1 (stereo unspecified), COc1cc(C)c(Cl)cc1S(=O)(=O)n1ccnc1, CCOC(=O)C1(CC2CCCCO2)CCN(Cc2nc(-c3cccs3)oc2C)CC1 (stereo unspecified), O=C(c1ccc(OC2CCN(Cc3ccccn3)CC2)cc1)N1CCCCCC1, c1ccc(Cc2cc[n+](Cc3ccccc3)cc2)cc1, Cc1nc(N)[nH]c(=O)c1Oc1cccc(C(F)(F)F)c1, CC(C)Oc1ccc(CCc2nnc(SCC(=O)O)n2-c2ccccc2)cc1, O=C(NC1C2CC3CC(C2)CC1C3)c1ccc(N2CCNCC2)c([N+](=O)[O-])c1 (stereo unspecified) -3.61% [at 15.4 µM], CCN(CC)P(=O)(Nc1ccc(SC(F)F)cc1)c1ccc(N(C)C)cc1NC(=O)c1ccco1 (stereo unspecified), C=C(C)COc1ccc(-c2nc(N)ncc2-c2ccccc2OC)c(O)c1, CCN(CCn1cccn1)Cc1nc(-c2ccc(C(=O)OC)cc2)no1, O=C1Oc2ccccc2C(=O)/C1=C/c1ccccc1O, Cc1ccc(S(=O)(=O)N2CCOCC2)cc1C(=O)OC1CCCCC1=O (stereo unspecified), N#CC1=C(N)Oc2c(ccc3cccnc23)C1c1ccncc1 (stereo unspecified) -8.01% [at 15.4 µM], COC(=O)c1sccc1NN1C(=O)c2ccccc2C1=O, CCc1ccc(-n2c(SCc3cc(=O)n4cc(Br)ccc4n3)nc3[nH]ncc3c2=O)cc1, O=C(c1ccc(F)cc1)n1c(=S)nc2ccccn21, COc1ccc(CN2CCCC(C(=O)c3ccc(Cl)cc3)C2)cc1Cn1cncn1 (stereo unspecified), CS(=O)(=O)c1ccc2nnn(OCC(=O)Nc3cccc(C#N)c3)c2c1, CCOC(=O)c1ccc(NNC(C)=O)c([N+](=O)[O-])c1, COc1ccc(OC)c(NC(=O)CN(Cc2ccc(Cl)cc2)S(C)(=O)=O)c1, O=C(N/N=C/c1ccccn1)c1cccnc1 -6.66% [at 15.4 µM], CCOC(=O)c1cnc2c(c(C)nn2CC)c1Cl, CCc1nc(C)cn1S(=O)(=O)c1cc([N+](=O)[O-])ccc1Cl, O=[N+]([O-])c1ccc(F)cc1Oc1nc(-c2cccnc2)nc2ccccc12, COc1ccc(/C=C/C2=CC(C)(C)NC(=S)N2)c(OC)c1, COc1ccccc1C1CCN(C(=S)Nc2ccc(Br)cc2)CC1 -8.72% [at 15.4 µM], Cc1ccc(-c2nn(-c3cccc(F)c3)cc2CNCCc2ccncc2)o1, Brc1ccc2nc(N3CCCC3)sc2c1, COc1ccc(Cl)cc1N(CC(=O)N1CCCCC1)S(C)(=O)=O, Cn1nc(C(F)(F)F)cc1-c1ccc(/C=C(\C#N)C(=O)c2cccc(C(F)(F)F)c2)s1, COc1ccc(C(=O)Nc2ccc(NC(=O)C(C)C)nc2)cc1, CC1Cc2ccccc2N1C(=O)CSc1nnc(C2CC2)n1C (stereo unspecified), Cc1nnsc1C(=O)NCc1c(F)cccc1Cl, Cc1cc(Cl)ccc1NNC(=O)c1snnc1C, COc1cc(C)c(S(=O)(=O)N2CCOCC2)c(C)c1C, COc1ccccc1/C=C/C=N/NC(=O)CN1CCN(Cc2ccccc2)CC1, Cc1ccc(NC(=O)CSc2nnc(CNC(=O)c3ccccc3F)o2)cc1, COc1cccc(NCCC(=O)c2cccc([N+](=O)[O-])c2)c1, CC(C)N(Cc1ccccc1)C(=O)COC(=O)c1cnccn1, O=C1Nc2ccc([N+](=O)[O-])cc2C1=Nc1cccc(CO)c1, COc1cc(/C=C2/C(=O)ON=C2C)ccc1OCc1cccc(F)c1, CCCCS(=O)c1snnc1C (stereo unspecified), COc1ccc(-c2nc(N)sc2C2(O)C(=O)Nc3c(Br)cc(F)cc32)cc1OC (stereo unspecified), COc1ccccc1NC(=O)c1cc(Cl)nc2ccccc12 -0.703% [at 15.4 µM], Cc1c(C(=O)Nc2ccccc2)sc2nc3n(c(=O)c12)CCCCC3, Cc1noc(C)c1COc1ccc2ccc(=O)oc2c1, O=C(CO/N=C/c1ccc(OC(F)F)cc1)NCc1ccc(F)cc1, COCc1cc(=O)[nH]c(-c2ccc(C(F)(F)F)cc2)n1, CC1CC(C)CN(C(=O)CSc2ccsc2[N+](=O)[O-])C1 (stereo unspecified), O=C(c1ccc(=O)oc1)N1CCC(C(O)(c2ccccc2)c2ccccc2)CC1
